What all share (assay): NCI-60 one-dose screen, 48 h (100 = growth as untreated, 0 = no growth, -100 = all killed)
One experiment has as its system NCI-H23 lung. The settings on record: 10 µM unless noted.
A further experiment has as its system NCI-H226 lung. The settings on record: 10 µM unless noted.
The next experiment relates to NCI-H322M lung. The settings on record: 10 µM unless noted.
In a further experiment the test system is HOP-62 NSCLC. Particulars: 10 µM unless noted.
The subject of the next experiment is NCI-H460 lung. Particulars: 10 µM unless noted.
In a further experiment the test system is HOP-92 NSCLC. The settings on record: 10 µM unless noted.
The next experiment relates to NCI-H522 lung. Particulars: 10 µM unless noted.
The next experiment has as its system A549/ATCC NSCLC. The settings on record: 10 µM unless noted.
Another experiment has as its system 786-0 renal. Particulars: 10 µM unless noted.
The subject of another experiment is COLO 205 colon. The settings on record: 10 µM unless noted.
A further experiment has as its system DU-145 prostate. The settings on record: 10 µM unless noted.
Another experiment deals with K-562 leukemia. Particulars: 10 µM unless noted.
A further experiment deals with MALME-3M melanoma. The settings on record: 10 µM unless noted.
For a further experiment, the system named is MDA-MB-231 breast. The settings on record: 10 µM unless noted.
The next experiment has as its system RXF 393 renal. Particulars: 10 µM unless noted.
Another experiment deals with SF-268 CNS. The settings on record: 10 µM unless noted.
Another experiment relates to SF-295 CNS. The settings on record: 10 µM unless noted.
In another experiment the test system is SF-539 CNS. Particulars: 10 µM unless noted.
For the next experiment, the system named is UACC-257 melanoma. Particulars: 10 µM.
A further experiment deals with M14 melanoma. Particulars: 10 µM unless noted.

The panel holds about 83,000 compounds, 20% with a hit somewhere; the sample as a whole holds those more often.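 For each line, cells grew in 96-well plates with the test compound present at a single concentration for 48 hours.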 Unmarked numbers belong to inactive results. Calls of active or inactive are those of the source. Rule for the calls: active = growth percent below 10; inactive = the rest.

Turning to `O=C(Nc1ccc(OCc2nnc(-c3ccc(Cl)cc3)o2)c(F)c1)Nc1ccc(Cl)c(Cl)c1`, the growth in the experiment on NCI-H23 lung was 47.3%; in the experiment with NCI-H226 lung, 78.7%; in the experiment on NCI-H322M lung it was 54.7%; with HOP-62 NSCLC, 47.5%; in the experiment with NCI-H460 lung it was 29.2%; in the experiment on HOP-92 NSCLC it was 59%. For the same compound, the growth in the experiment on NCI-H522 lung was 40.4%; in the experiment with A549/ATCC NSCLC, 32.2%; in the experiment with 786-0 renal it was 90%; in the experiment with COLO 205 colon it was 70.3%; in the experiment with DU-145 prostate, 34.4%; in the experiment on K-562 leukemia, 67.3%. Besides, the growth with MALME-3M melanoma was 33.4%; in the experiment with MDA-MB-231 breast it was 26.3%; in the experiment on RXF 393 renal, 50.7%; in the experiment on SF-268 CNS it was 53.3%; with SF-295 CNS, 62.5%; in the experiment with SF-539 CNS, 45%. For the same compound, the growth was 74.4% in the experiment on UACC-257 melanoma and 61.5% in the experiment with M14 melanoma.

As to `NCCSC(c1ccccc1)(c1ccccc1)c1ccccc1`, the growth was 25.1% in the experiment with NCI-H23 lung; 68.6% in the experiment with NCI-H226 lung; 29.5% with NCI-H322M lung; 40.8% in the experiment with HOP-62 NSCLC; 7.06% (active) in the experiment on NCI-H460 lung; -2.14% (active) in the experiment on HOP-92 NSCLC. For the same compound, the growth with NCI-H522 lung was -20.7% (active); with A549/ATCC NSCLC, 19.9%; in the experiment on 786-0 renal, 37.9%; with COLO 205 colon it was -42.8% (active); with DU-145 prostate, -1.74% (active); in the experiment on K-562 leukemia, 3.65% (active). Further, the growth in the experiment on MALME-3M melanoma is 27.5%; in the experiment with MDA-MB-231 breast, -24.2% (active); in the experiment with RXF 393 renal, -7.93% (active); with SF-268 CNS it was 27.4%; in the experiment with SF-295 CNS, -45.9% (active); in the experiment with SF-539 CNS, -46.1% (active). The values for the growth in the experiment with UACC-257 melanoma and with M14 melanoma were 47.7% and -9.88% (active), respectively.

As for `CCOC(=O)c1cc(/C(=N\O)c2cc(OC)c(OC)c(OC)c2)n2cc(C)cc(C)c12`, the growth with NCI-H23 lung is 55.2%; with NCI-H226 lung, 74.3%; with NCI-H322M lung, 66.2%; in the experiment with HOP-62 NSCLC it was 32.3%; in the experiment with NCI-H460 lung, 4.9% (active); in the experiment on HOP-92 NSCLC, 51.9%. The growth in the experiment with NCI-H522 lung was -10.6% (active); with A549/ATCC NSCLC, 34.9%; with 786-0 renal, 19.1%; with COLO 205 colon, 11.5%; with DU-145 prostate, 41.9%; with K-562 leukemia, 12.5%. Also, the growth is 37.8% with MALME-3M melanoma; 34.7% in the experiment with MDA-MB-231 breast; 36.1% in the experiment with RXF 393 renal; 38.7% in the experiment on SF-268 CNS; 1.85% (active) with SF-295 CNS; 15.8% with SF-539 CNS. Further, the growth with M14 melanoma is 10.5%.

In the case of `CC(=O)c1cc(C(=O)c2ccc3c(c2)Sc2ccccc2N3)c2cc(C)ccn12`, the growth is 16.5% in the experiment on NCI-H23 lung; 56.6% in the experiment with NCI-H226 lung; 35.1% in the experiment with NCI-H322M lung; 21.1% in the experiment on HOP-62 NSCLC; 1.02% (active) in the experiment with NCI-H460 lung; 42.6% with HOP-92 NSCLC. The growth in the experiment with NCI-H522 lung is -47.9% (active); with A549/ATCC NSCLC, 14.5%; with 786-0 renal, 9.68% (active); in the experiment on COLO 205 colon, -62.2% (active); in the experiment with DU-145 prostate, 0.638% (active); in the experiment on K-562 leukemia it was 5% (active). Also, the growth was 68.2% in the experiment with MALME-3M melanoma; 3.24% (active) with MDA-MB-231 breast; 49.3% with RXF 393 renal; 22.1% in the experiment on SF-268 CNS; -1.7% (active) with SF-295 CNS; -32.5% (active) with SF-539 CNS. For the same compound, the growth with M14 melanoma was 17.2%.

On to `COc1ccc(/C(=N/O)c2cc(OC)c(OC)c(OC)c2)c(OC)c1N`, for which the growth in the experiment on NCI-H23 lung is 51.9%; in the experiment on NCI-H226 lung it was 80.7%; in the experiment with NCI-H322M lung it was 48.4%; with HOP-62 NSCLC, 33.7%; in the experiment with NCI-H460 lung, 14.5%; in the experiment with HOP-92 NSCLC, 53.2%. In addition, the growth in the experiment on NCI-H522 lung is 0.281% (active); with A549/ATCC NSCLC, 45.6%; in the experiment with 786-0 renal, 30.6%; with COLO 205 colon it was 20.2%; in the experiment on DU-145 prostate it was 39%; in the experiment with K-562 leukemia, 14.7%. Moreover, the growth in the experiment on MALME-3M melanoma was 53.1%; in the experiment on MDA-MB-231 breast it was 55.3%; in the experiment with RXF 393 renal it was 23.2%; with SF-268 CNS it was 49.1%; with SF-295 CNS, 6.4% (active); in the experiment on SF-539 CNS, 3.96% (active). In the experiment on M14 melanoma, the growth was 21%.

For `O=C1CCC(=O)N1Cc1ccccc1`, the growth in the experiment with NCI-H23 lung is 86.7%; in the experiment on NCI-H226 lung, 89.5%; in the experiment with NCI-H322M lung, 98.2%; with HOP-62 NSCLC, 107%; in the experiment on NCI-H460 lung, 106%; in the experiment on HOP-92 NSCLC, 89.9%. Moreover, the growth with NCI-H522 lung was 102%; with A549/ATCC NSCLC, 102%; in the experiment with 786-0 renal it was 104%; with COLO 205 colon, 111%; in the experiment with DU-145 prostate, 105%; in the experiment on K-562 leukemia it was 108%. In addition, the growth in the experiment with MALME-3M melanoma is 110%; with MDA-MB-231 breast, 98%; in the experiment with RXF 393 renal, 87%; in the experiment with SF-268 CNS, 94.7%; with SF-295 CNS it was 102%; in the experiment on SF-539 CNS it was 105%. In addition, the growth in the experiment on M14 melanoma was 94.7%.

With `COc1ccc(S(=O)(=O)N2CCN(c3cc4c(cc3F)c(=O)c(C(=O)O)cn4C3CC3)CC2)c(OC)c1`, the growth in the experiment on NCI-H23 lung is 97%; with NCI-H226 lung, 89%; with NCI-H322M lung, 91.6%; in the experiment on HOP-62 NSCLC it was 86.6%; in the experiment on NCI-H460 lung, 99%; in the experiment with HOP-92 NSCLC it was 90.2%. In addition, the growth was 91.4% in the experiment on NCI-H522 lung; 93.6% with A549/ATCC NSCLC; 91.5% with 786-0 renal; 105% in the experiment with COLO 205 colon; 98.3% in the experiment on DU-145 prostate; 89.1% with K-562 leukemia. The growth was 98% in the experiment on MALME-3M melanoma; 101% in the experiment with MDA-MB-231 breast; 102% in the experiment on RXF 393 renal; 81.8% in the experiment with SF-268 CNS; 91.4% in the experiment with SF-295 CNS; 88.8% with SF-539 CNS. Besides, the values for the growth in the experiment with UACC-257 melanoma and in the experiment on M14 melanoma were 100% and 92.5%, respectively.
